Activity calls are given as the source filed them. The calls were made as follows: active = hit-call score of the fitted dose curve at least 0.9, where 1 is the maximum; inactive = score below 0.9.
How the values were obtained:
[1] = read-out: Tumor necrosis factor receptor superfamily member 6 (Homo sapiens) (UniProt P25445); experiment: LTEA_HepaRG_FAS: Life Technologies and Expression Analysis (LTEA) Assay for Fas cell surface death receptor (FAS) using HepaRG (AID 2283447); settings: mRNA level, 48 h; actives raise or lower the signal
Outline: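 FAS transcript level was measured by TaqMan qRT-PCR against three housekeeping genes after 48 h chemical exposure. Cells were HepaRG, 0.5% DMSO vehicle, with a top concentration of 100 uM and half-log dilutions over eight points, in duplicate.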

[2] = read-out: Fatty acid synthase (Homo sapiens) (UniProt P49327); experiment: LTEA_HepaRG_FASN: Life Technologies and Expression Analysis (LTEA) Assay for Fatty Acid Synthase (FASN) using HepaRG (AID 2283448); settings: mRNA level, 48 h; actives raise or lower the signal;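 as to AC50: differentiated human HepaRG liver cells in serum-free induction medium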
Outline: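 Transcript-level assay: HepaRG liver cells are treated for 48 h across an eight-point range topping at 100 uM, and FASN mRNA, normalized to three housekeeping genes, is compared with DMSO controls in both directions.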

[3] = read-out: Cyclin D2 (CCND2), CCND2 (gene 894); experiment: LTEA_HepaRG_CCND2: Life Technologies and Expression Analysis (LTEA) Assay for Cyclin D2 (CCND2) using HepaRG (AID 2283449); settings: mRNA level, 48 h; actives raise or lower the signal
Outline: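 Read-out is CCND2 mRNA level measured by qRT-PCR in human HepaRG liver cells and normalised to three housekeeping genes. Chemicals were applied for 48 h at up to 100 uM, with gain or loss fitted relative to 0.5% DMSO.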

[4] = read-out: Cyclin Dependent Kinase Inhibitor 1A (CDKN1A), CDKN1A (gene 1026); experiment: LTEA_HepaRG_CDKN1A: Life Technologies and Expression Analysis (LTEA) Assay for Cyclin Dependent Kinase Inhibitor 1A (CDKN1A) using HepaRG (AID 2283450); settings: mRNA level, 48 h; actives raise or lower the signal
Outline: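 HepaRG, 48 h dosing, 8-pt half-log series from 100 uM top, 0.5% DMSO vehicle, duplicates. Readout: TaqMan qRT-PCR of CDKN1A transcript, housekeeping-normalized (ACTB, GAPDH, POLR2A). Up/down curve fit relative to DMSO.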

[5] = read-out: Cyclin D1 (CCND1), CCND1 (gene 595); experiment: LTEA_HepaRG_CCND1: Life Technologies and Expression Analysis (LTEA) Assay for Cyclin D1 (CCND1) using HepaRG (AID 2283451); settings: mRNA level, 48 h; actives raise or lower the signal;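 as to AC50: differentiated human HepaRG liver cells in serum-free induction medium; TaqMan qRT-PCR transcript level normalised to ACTB GAPDH and POLR2A housekeeping genes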
Outline: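 qRT-PCR (Fluidigm 96.96 array) read-out of transcript level, housekeeping-normalized (ACTB/GAPDH/POLR2A). HepaRG cells, 48 h chemical exposure, 8-point half-log series from 100 uM, 0.5% DMSO vehicle; gain or loss relative to DMSO baseline.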

[6] = read-out: catalase (CAT), CAT (gene 847); experiment: LTEA_HepaRG_CAT: Life Technologies and Expression Analysis (LTEA) Assay for catalase (CAT) using HepaRG (AID 2283452); settings: mRNA level, 48 h; actives raise or lower the signal
Outline: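 Expression of CAT was quantified by TaqMan qRT-PCR with ACTB/GAPDH/POLR2A normalization after 48 h chemical exposure of HepaRG. Eight-point half-log series, top 100 uM, in 0.5% DMSO; gain or loss fitted against vehicle.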

[7] = read-out: flavin-containing dimethylaniline monooxygenases 3 (FMO3), FMO3 (gene 2328); experiment: LTEA_HepaRG_FMO3: Life Technologies and Expression Analysis (LTEA) Assay for flavin-containing dimethylaniline monooxygenases 3 (FMO3) using HepaRG (AID 2283453); settings: mRNA level, 48 h; actives raise or lower the signal;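 as to AC50: differentiated human HepaRG liver cells in serum-free induction medium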
Outline: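 HepaRG, 48 h exposure, 8-pt half-log series from 100 uM, 0.5% DMSO vehicle, duplicates; FMO3 transcript by Fluidigm TaqMan qRT-PCR, housekeeping-normalized; gain/loss fit vs DMSO.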

[8] = read-out: Cytochrome P450 (CYP1A1), CYP1A1 (gene 1543); experiment: LTEA_HepaRG_CYP1A1: Life Technologies and Expression Analysis (LTEA) Assay for Cytochrome P450 (CYP1A1) using HepaRG (AID 2283454); settings: mRNA level, 48 h; actives raise or lower the signal
Outline: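 qRT-PCR read-out: CYP1A1 transcript normalized to three housekeeping genes, fitted bidirectionally against 0.5% DMSO vehicle baseline. Human HepaRG cells, 48 h chemical exposure, 8-point half-log series topping at 100 uM.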

[9] = read-out: CFLAR gene, CFLAR (gene 8837); experiment: LTEA_HepaRG_CFLAR: Life Technologies and Expression Analysis (LTEA) Assay for CFLAR gene using HepaRG (AID 2283455); settings: mRNA level, 48 h; actives raise or lower the signal
Outline: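 HepaRG, 48 h exposure, 8-pt conc-response (100 uM top, half-log), 0.5% DMSO vehicle, duplicates. CFLAR expression by qRT-PCR; ACTB/GAPDH/POLR2A normalization; gain or loss fit vs DMSO baseline.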

[10] = read-out: Forkhead box O1 (FOXO1), FOXO1 (gene 2308); experiment: LTEA_HepaRG_FOXO1: Life Technologies and Expression Analysis (LTEA) Assay for Forkhead box O1 (FOXO1) using HepaRG (AID 2283456); settings: mRNA level, 48 h; actives raise or lower the signal
Outline: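 Readout is FOXO1 transcript level by multiplexed qRT-PCR against three housekeeping genes, curve-fitted in both directions relative to 0.5% DMSO vehicle. Human HepaRG cultures received chemicals for 48 h, up to 100 uM in half-log steps.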

[11] = read-out: growth arrest and DNA damage 45 (GADD45A), GADD45A (gene 1647); experiment: LTEA_HepaRG_GADD45A: Life Technologies and Expression Analysis (LTEA) Assay for growth arrest and DNA damage 45 (GADD45A) using HepaRG (AID 2283458); settings: mRNA level, 48 h; actives raise or lower the signal
Outline: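 Human HepaRG liver cells are treated in duplicate for 48 h with chemicals in 0.5% DMSO, highest concentration 100 uM. Expression is read by qRT-PCR and analyzed in both directions against vehicle.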

[12] = read-out: Forkhead box O3 (FOXO3), FOXO3 (gene 2309); experiment: LTEA_HepaRG_FOXO3: Life Technologies and Expression Analysis (LTEA) Assay for Forkhead box O3 (FOXO3) using HepaRG (AID 2283459); settings: mRNA level, 48 h; actives raise or lower the signal
Outline: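 HepaRG, 48 h post-dose; 8 conc., half-log from 100 uM, 0.5% DMSO, duplicates; serum-free induction medium. Readout: FOXO3 mRNA, TaqMan qRT-PCR, housekeeping-normalized. Bidirectional curve fit vs DMSO baseline.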

[13] = read-out: ABC Transporter (ABCB1), ABCB1 (gene 5243); experiment: LTEA_HepaRG_ABCB1: Life Technologies and Expression Analysis (LTEA) Assay for ABC Transporter (ABCB1) using HepaRG (AID 2283460); settings: mRNA level, 48 h; actives raise or lower the signal
Outline: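 Expression of ABCB1 was quantified by qRT-PCR against three housekeeping genes after human HepaRG cultures received test chemicals for 48 hours. Concentrations spanned eight half-log steps topping at 100 uM in 0.5% DMSO; gain or loss of signal was fitted relative to vehicle.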

[14] = read-out: growth arrest and DNA damage 45 (GADD45B), GADD45B (gene 4616); experiment: LTEA_HepaRG_GADD45B: Life Technologies and Expression Analysis (LTEA) Assay for growth arrest and DNA damage 45 (GADD45B) using HepaRG (AID 2283461); settings: mRNA level, 48 h; actives raise or lower the signal
Outline: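 qRT-PCR read-out (Fluidigm TaqMan, housekeeping-normalized) of mRNA change in human HepaRG cells after 48 h chemical exposure; 8-point curve, top 100 uM, half-log steps, 0.5% DMSO vehicle; gain or loss fitted relative to DMSO baseline.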

[15] = read-out: ABC Transporter (ABCB11), ABCB11 (gene 8647); experiment: LTEA_HepaRG_ABCB11: Life Technologies and Expression Analysis (LTEA) Assay for ABC Transporter (ABCB11) using HepaRG (AID 2283463); settings: mRNA level, 48 h; actives raise or lower the signal
Outline: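 ABCB11 transcript levels are read by Fluidigm TaqMan qRT-PCR after 48 h chemical treatment of human HepaRG cells. Concentrations span 100 uM downward in half-log steps with 0.5% DMSO; gain or loss is fitted against DMSO controls.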

[16] = read-out: ABC Transporter (ABCC2), ABCC2 (gene 1244); experiment: LTEA_HepaRG_ABCC2: Life Technologies and Expression Analysis (LTEA) Assay for ABC Transporter (ABCC2) using HepaRG (AID 2283464); settings: mRNA level, 48 h; actives raise or lower the signal
Outline: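 qRT-PCR (TaqMan, Fluidigm array) read-out of ABCC2 mRNA, normalized to three housekeeping genes. Differentiated HepaRG cells were treated 48 h in serum-free induction medium with 8-point half-log series from 100 uM in 0.5% DMSO; curves fitted bidirectionally relative to DMSO.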

[17] = read-out: Broad substrate specificity ATP-binding cassette transporter ABCG2 (Homo sapiens) (UniProt Q9UNQ0); experiment: LTEA_HepaRG_ABCG2: Life Technologies and Expression Analysis (LTEA) Assay for ABC Transporter (ABCG2) using HepaRG (AID 2283465); settings: mRNA level, 48 h; actives raise or lower the signal
Outline: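 Read-out is ABCG2 mRNA induction or loss quantified by qRT-PCR after 48 h chemical treatment of human HepaRG cells, normalized to three housekeeping genes. Concentrations reached 100 uM top in half-log steps; fitting was bidirectional against 0.5% DMSO.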

[18] = CEETOX_H295R_PROG: CeeTox H295R High-throughput Steroidogenesis Assay for Progesterone (PROG) (AID 2283442); settings: actives raise or lower the signal
Outline: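 Progesterone read-out: HPLC-MS/MS on MTBE extracts of conditioned medium after 48 h chemical exposure of forskolin-primed (10 uM, 48 h) H295R cells. Gain or loss of signal was fitted relative to DMSO baseline.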

[19] = read-out: ABC Transporter (ABCC3), ABCC3 (gene 8714); experiment: LTEA_HepaRG_ABCC3: Life Technologies and Expression Analysis (LTEA) Assay for ABC Transporter (ABCC3) using HepaRG (AID 2283462); settings: mRNA level, 48 h; actives raise or lower the signal
Outline: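 qRT-PCR read-out of ABCC3 transcript, normalized to three housekeeping genes (ACTB, GAPDH, POLR2A), after 48 h chemical exposure of human HepaRG cells. Eight half-log concentrations, highest 100 uM, in 0.5% DMSO; gain or loss fitted relative to DMSO baseline.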

[20] = CEETOX_H295R_TESTO: CeeTox H295R High-throughput Steroidogenesis Assay for Testosterone (TESTO) (AID 2283457); settings: actives raise or lower the signal
Outline: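 Readout: testosterone quantified by HPLC-MS/MS (C18, ESI positive) after MTBE liquid-liquid extraction of culture medium. Cells were H295R, 48 h chemical exposure per OECD 456 with modifications. Gain or loss of signal fitted relative to DMSO.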

Measured: AC50

Chain of Broad substrate specificity ATP-binding cassette transporter ABCG2 (Homo sapiens) (Q9UNQ0 whole entry, looked up): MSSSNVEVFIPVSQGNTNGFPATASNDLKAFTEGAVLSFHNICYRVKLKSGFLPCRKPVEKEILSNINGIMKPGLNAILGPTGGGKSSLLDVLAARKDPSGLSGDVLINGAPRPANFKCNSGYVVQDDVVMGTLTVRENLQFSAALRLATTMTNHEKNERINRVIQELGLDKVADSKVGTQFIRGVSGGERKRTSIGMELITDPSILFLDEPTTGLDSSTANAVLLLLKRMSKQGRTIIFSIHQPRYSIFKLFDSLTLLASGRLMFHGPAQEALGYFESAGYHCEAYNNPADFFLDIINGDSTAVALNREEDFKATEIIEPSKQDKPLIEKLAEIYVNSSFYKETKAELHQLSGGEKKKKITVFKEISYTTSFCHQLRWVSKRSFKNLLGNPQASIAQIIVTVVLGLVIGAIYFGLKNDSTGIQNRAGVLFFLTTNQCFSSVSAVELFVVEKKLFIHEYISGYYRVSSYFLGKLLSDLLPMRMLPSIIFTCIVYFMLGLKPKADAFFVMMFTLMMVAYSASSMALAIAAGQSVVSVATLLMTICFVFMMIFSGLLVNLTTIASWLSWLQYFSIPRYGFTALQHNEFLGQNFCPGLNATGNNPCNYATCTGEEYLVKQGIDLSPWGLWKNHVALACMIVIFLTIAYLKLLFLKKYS
Chain of Fatty acid synthase (Homo sapiens) (P49327 whole entry, looked up): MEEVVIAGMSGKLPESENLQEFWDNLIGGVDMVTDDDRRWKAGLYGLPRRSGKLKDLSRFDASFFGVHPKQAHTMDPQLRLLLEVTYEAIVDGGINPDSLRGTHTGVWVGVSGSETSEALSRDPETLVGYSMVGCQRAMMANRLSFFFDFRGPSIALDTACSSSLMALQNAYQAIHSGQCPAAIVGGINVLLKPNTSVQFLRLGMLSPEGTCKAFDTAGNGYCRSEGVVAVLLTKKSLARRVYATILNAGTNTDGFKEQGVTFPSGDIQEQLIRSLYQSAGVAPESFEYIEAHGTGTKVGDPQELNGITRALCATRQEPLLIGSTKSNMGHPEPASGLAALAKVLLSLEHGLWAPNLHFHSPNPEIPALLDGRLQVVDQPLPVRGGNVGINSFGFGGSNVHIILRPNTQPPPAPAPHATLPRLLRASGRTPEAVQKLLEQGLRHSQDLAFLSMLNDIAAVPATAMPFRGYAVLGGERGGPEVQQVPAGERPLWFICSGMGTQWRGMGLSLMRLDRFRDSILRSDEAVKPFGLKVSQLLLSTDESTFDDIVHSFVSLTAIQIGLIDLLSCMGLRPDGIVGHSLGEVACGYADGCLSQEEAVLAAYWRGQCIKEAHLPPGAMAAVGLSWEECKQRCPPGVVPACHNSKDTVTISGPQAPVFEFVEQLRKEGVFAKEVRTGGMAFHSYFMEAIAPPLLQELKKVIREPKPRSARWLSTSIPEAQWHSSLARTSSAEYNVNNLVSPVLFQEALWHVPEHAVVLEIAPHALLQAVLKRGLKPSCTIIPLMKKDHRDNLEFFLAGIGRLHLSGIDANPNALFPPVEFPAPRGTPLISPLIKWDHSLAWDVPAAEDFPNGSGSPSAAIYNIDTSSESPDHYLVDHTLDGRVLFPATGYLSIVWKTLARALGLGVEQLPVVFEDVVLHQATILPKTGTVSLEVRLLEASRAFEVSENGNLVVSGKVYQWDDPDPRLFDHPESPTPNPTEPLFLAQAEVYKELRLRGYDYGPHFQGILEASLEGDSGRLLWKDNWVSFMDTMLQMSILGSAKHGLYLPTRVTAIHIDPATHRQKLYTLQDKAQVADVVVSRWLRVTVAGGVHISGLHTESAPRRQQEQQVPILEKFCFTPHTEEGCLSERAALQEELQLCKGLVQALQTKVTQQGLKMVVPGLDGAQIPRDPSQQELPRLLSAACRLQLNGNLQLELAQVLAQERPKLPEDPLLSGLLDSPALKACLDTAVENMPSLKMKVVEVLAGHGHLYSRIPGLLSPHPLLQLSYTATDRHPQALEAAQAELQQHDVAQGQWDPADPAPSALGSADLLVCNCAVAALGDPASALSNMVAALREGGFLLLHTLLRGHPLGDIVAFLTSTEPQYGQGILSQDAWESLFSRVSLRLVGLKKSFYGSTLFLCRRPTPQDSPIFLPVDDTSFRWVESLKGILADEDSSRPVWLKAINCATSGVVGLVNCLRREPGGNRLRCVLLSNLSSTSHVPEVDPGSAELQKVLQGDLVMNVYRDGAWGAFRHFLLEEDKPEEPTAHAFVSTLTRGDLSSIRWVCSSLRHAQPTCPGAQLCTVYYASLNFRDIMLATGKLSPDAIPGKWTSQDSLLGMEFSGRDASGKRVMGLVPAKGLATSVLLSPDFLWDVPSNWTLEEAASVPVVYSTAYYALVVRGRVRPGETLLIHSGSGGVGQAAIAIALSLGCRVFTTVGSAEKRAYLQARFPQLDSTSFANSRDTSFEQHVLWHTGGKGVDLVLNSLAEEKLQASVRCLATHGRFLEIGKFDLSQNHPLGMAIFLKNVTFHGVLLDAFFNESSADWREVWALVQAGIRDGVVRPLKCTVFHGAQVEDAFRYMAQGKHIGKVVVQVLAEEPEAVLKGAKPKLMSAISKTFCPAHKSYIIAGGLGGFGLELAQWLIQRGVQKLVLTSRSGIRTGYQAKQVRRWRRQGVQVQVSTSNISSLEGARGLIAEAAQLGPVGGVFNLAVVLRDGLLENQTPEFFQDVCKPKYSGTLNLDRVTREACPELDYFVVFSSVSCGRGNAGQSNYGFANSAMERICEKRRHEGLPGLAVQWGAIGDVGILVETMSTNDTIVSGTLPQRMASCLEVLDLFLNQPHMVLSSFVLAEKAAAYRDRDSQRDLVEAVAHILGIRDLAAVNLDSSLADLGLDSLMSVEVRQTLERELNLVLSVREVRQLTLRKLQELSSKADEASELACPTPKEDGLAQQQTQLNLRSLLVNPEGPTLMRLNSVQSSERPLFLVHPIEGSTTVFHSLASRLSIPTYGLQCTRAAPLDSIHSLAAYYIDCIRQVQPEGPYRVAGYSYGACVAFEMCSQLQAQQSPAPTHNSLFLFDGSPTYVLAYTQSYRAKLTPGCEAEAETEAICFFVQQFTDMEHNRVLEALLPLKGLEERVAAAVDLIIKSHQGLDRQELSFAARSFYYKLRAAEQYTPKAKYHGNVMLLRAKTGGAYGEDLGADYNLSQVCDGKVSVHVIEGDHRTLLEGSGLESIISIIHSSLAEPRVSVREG

C=C(C)[C@H]1Cc2c(ccc3c2O[C@@H]2COc4cc(OC)c(OC)cc4[C@@H]2C3=O)O1
inactive: [3] | [9] | [12]
active: [1] 13.1 µM | [2] 20.8 µM | [4] 1.41 µM | [5] 22.8 µM | [6] 1.75 µM | [7] 5.89 µM | [8] 2.44 µM | [10] 11.7 µM | [11] 6.57 µM | [13] 18.6 µM | [14] 16.5 µM | [15] 7.9 µM | [16] 15.2 µM | [17] 1.18 µM

C[Si](Cn1cncn1)(c1ccc(F)cc1)c1ccc(F)cc1
inactive: [18] | [1] | [3] | [11] | [12] | [13]
active: [2] 91.6 µM | [4] 50 µM | [5] 40.3 µM | [6] 50 µM | [7] 37.5 µM | [9] 50 µM | [10] 74.6 µM | [15] 34.5 µM | [16] 50 µM | [17] 16.3 µM

O=c1ccc(=O)[nH][nH]1
not listed: [18] | [20]
inactive: all other assays above

CNC(=O)ON=C(SC)C(=O)N(C)C
inactive: all assays above

CCNc1nc(Cl)nc(NC(C)(C)C#N)n1
active: [16] 5.92 µM
not listed: [8] | [14] | [19] | [20]
inactive: all other assays above

CSc1nc(NC(C)C)nc(NC(C)C)n1
active: [6] 50 µM | [7] 35.9 µM | [13] 3.25 µM | [15] 56.7 µM
not listed: [8] | [14] | [19] | [20]
inactive: all other assays above

CC(COc1ccc(Oc2ccccc2)cc1)Oc1ccccn1 (stereo not given)
active: [2] 30.5 µM | [16] 29.2 µM | [17] 20.6 µM
not listed: [8] | [14] | [19]
inactive: all other assays above

Reference: PubChem BioAssay (EPA / NIEHS)
